Screens: PubChem BioAssay, National Center for Advancing Translational Sciences (NCATS)
Rows were chosen to be rich in hits. Some 19% of all compounds tested hit in one or more screens of this group.
HT1080NT lethal: kills 2HG-producing HT-1080-NT fibrosarcoma cells. HT-1080-NT fibrosarcoma viability, CellTiter-Glo ATP luminescence, 48 h. Potency, µM (doses to about 46.1 µM), for inactives: at the top dose activity, negative = less viability, hits mostly cytotoxic. 360,000 compounds, 1.6% hits. AID 686970;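 note: NT is the 2HG producing partner of a matched IDH1 knockdown line; potency is the fitted concentration of half-maximal effect; 0% = DMSO-treated cells and -100% = media-only wells without cells; nearly all actives have a fitted effect of over 55% in size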
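HT-1080-NT; 750 cells/well; 5% FBS RPMI; 48 h compound, 37 degrees C; CellTiter-Glo luminescence; curve fitting and curve-class assignment.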
TDP1 cell CPT: DT40-hTDP1 cell growth loss with CPT | chicken DT40 Tdp1-/-;hTDP1 cells + 20 nM CPT, ATP luminescence, 48 h | Potency, µM (top dose mostly 46.2 µM), for inactives: at the highest dose activity change, negative = growth inhibition, hits mostly inhibitors | 420,000 compounds, 12% hits | AID 686979; note: potency is the fitted concentration of half-maximal effect; nearly all actives have a fitted effect of over 55% in size
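Cell growth measured by CellTiter-Glo luminescence after a minimum 48 h, 37 C compound exposure with 20 nM CPT in Tdp1-knockout DT40 cells stably expressing hTDP1, seeded 400/well; qHTS titration format.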
DT40 TDP1 no CPT: qHTS for Inhibitors of human tyrosyl-DNA phosphodiesterase 1 (TDP1): qHTS in cells in absence of CPT. DT40 Tdp1-/- hTDP1 cells, no CPT, ATP luminescence, 48 h. Potency, µM (doses to about 46.2 µM), for inactives: at the top dose activity change, negative = growth inhibition, hits mostly inhibitors. 420,000 compounds, 15% hits. AID 686978, 2013; note: potency is the fitted concentration of half-maximal effect; nearly all actives have a fitted effect of over 55% in size
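Growth of hTDP1-complemented DT40 Tdp1-knockout cells is measured by ATP luminescence after at least 48 hr compound exposure at 37 °C, with DMSO substituting for the 20 nM CPT used in the parallel screen.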
HT1080 IDH1KD tx: kills HT-1080 cells with IDH1 knockdown. AID 686971. HT-1080 IDH1 knockdown viability, ATP luminescence, 48 h. 360,000 compounds, 2% hits. Potency, µM (titrated, usually from 46.1 µM), for inactives: at the top dose activity, negative = toxicity, actives largely listed as cytotoxic;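 note: potency is the fitted concentration of half-maximal effect; 0% = DMSO wells and -100% = cell-free medium wells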
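% activity derives from luminescence (CellTiter-Glo), normalised to DMSO and no-cell wells. HT-1080-IDH1KD cells, 750/well, had 48 h compound exposure at 37 °C.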
IL-1B inflam inh: inflammasome signaling inhibition, IL-1 beta readout; activity change, % at 57.5 µM; 360,000 compounds, 4.7% hits; THP-1 LPS/ATP IL-1B secretion, AlphaLISA, 16 h; active compounds read low; in the data active = activity change below about -50%; inconclusive = mostly about -30% to -49%
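Secreted IL-1B measured by AlphaLISA bead assay after 16 h compound exposure of THP-1 cells; compounds (final up to 57.5 uM) added 1 h before LPS (250 ng/mL) and ATP (1.25 mM) stimulation; lower signal means less secretion.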
Starred values were filed as active, the others as inactive; ? = inconclusive; / = no result shown; ! = not confirmed by another sample. Unless noted, calls come from the whole dose curve; as a rule, active = well fitted curve in the direction sought with a large enough effect; inconclusive = small, poorly fitted or top-dose-only effect, or another doubt; inactive = no such curve, though single readings can be large; an effect the other way counts as inactive or inconclusive. Unless noted, % is set by controls: 0 for no effect and ±100 for the full control effect.

SMILES	HT1080NT lethal	TDP1 cell CPT	DT40 TDP1 no CPT	HT1080 IDH1KD tx	IL-1B inflam inh
Cc1cc(C)n(-c2nc3ccccc3nc2N2CCN(S(=O)(=O)c3ccc4ccccc4c3)CC2)n1	18%	?	14µM*	1%	-13
COc1ccc(/C=C/C(=O)Oc2cccc(/C=N/NC(=O)COc3c(C)cccc3C)c2)cc1	-20%	21µM*	15µM*	-21%	1
CCCCn1c(CCNC(=O)c2ccc(F)cc2)nc2ccccc21	/	-22%	?	/	/
COC(=O)C(=O)C/C(=N/Nc1ncnc2ccccc12)c1ccc(Cl)cc1	?	?	?	?	151
O=C(COc1ccccc1Cl)Nc1ccc(S(=O)(=O)N2CCOCC2)cc1	-1%	-2%	?	4%	-20
CCC(=O)c1c[nH]c(C(=O)NCc2ccco2)c1	16%	1%	-5%	11%	5
CC(C)(Oc1ccc(Cl)cc1)C(=O)NCC(c1ccco1)N1CCCCC1 (stereo not drawn)	1%	21µM*	18µM*	1%	?
CCN1CCN(CCCNC(=O)c2ccc3c(Cl)c4c(nc3c2)CCCC4)CC1	26µM*	?	18µM*	?	/
CCNC(=O)C(=O)Nc1ccc(OC)c(Cl)c1	12%	-14%	?	20%	0
NC(=O)c1nsc(C(=O)N(Cc2ccccc2F)C(C(=O)NCC2CCCO2)c2ccc(F)cc2)c1N (stereo not drawn)	-13%	?	?	-7%	-26
CC(C)NC(=O)C1(C)CCCN1C(=O)c1cc(C#N)cs1 (stereo not drawn)	24%	3%	-2%	17%	22
COc1ccc(CC2(CO)COc3ccccc3C2=O)cc1 (stereo not drawn)	?	?	16µM*	?	24
COc1ccccc1NS(=O)(=O)c1ccc(C(=O)NCc2ccc(S(N)(=O)=O)cc2)cc1	-9%	?	15µM*	1%	9
Cc1nnc(SCC(=O)N/N=C/c2cn(-c3ccccc3)nc2-c2ccccc2)n1-c1ccccc1	?	?	?	?	-78*
CCN1CCN(C(=O)C(C)Sc2nc3nc(C)cc(C)n3n2)CC1 (stereo not drawn)	6%	6%	-7%	6%	-51*
O=C(Cc1ccc([N+](=O)[O-])cc1)Nc1ccc(Cl)cc1	-9%	?	?	?	-10
CCCn1c(=O)c2sccc2n2c(CCCC(=O)NCC3CCCO3)nnc12 (stereo not drawn)	-3%	-9%	16%	1%	10
C[C@@H]1CN([C@@H](C)CO)S(=O)(=O)c2ccc(Br)cc2O[C@H]1CN(C)C(=O)Nc1ccc2c(c1)OCO2	-10%	?	?	-8%	15
Cc1cc(SCC(=O)c2cccs2)nc2ccccc12	-15%	16µM*	?	-9%	39
Cc1ccc(Cc2c(-c3cccc(Cl)c3)nc3c4ccccc4ccn23)cc1	2%	?	?	-2%	34
CCCn1cnc2scc(-c3ccc(C)c(C)c3)c2c1=O	-1%	?	21µM*	-11%	8
CC(C)Oc1cccc(C(=O)Nc2ccc(Br)cc2F)c1	-2%	?	16µM*	-8%	-22
CCCCCCCCCCCCC/C=C/[C@@H](O)[C@@H](N)CO	?	9.2µM*!	12µM*!	-2%	9
CC(C)CC(NS(=O)(=O)c1cccc(C(=O)O)c1)C(=O)O (stereo not drawn)	10%	-21%	-9%	16%	3
CCN(CC)CCn1c(=N)n(CC(O)COc2ccccc2C)c2ccccc21 (stereo not drawn)	/	8.2µM*	2.6µM*	/	/
SMILES	HT1080NT lethal	TDP1 cell CPT	DT40 TDP1 no CPT	HT1080 IDH1KD tx	IL-1B inflam inh
O=[N+]([O-])c1ccc(Nc2nccc(Cl)n2)cc1	-19%	8%	-29%	?	/
CC[C@H](C)[C@@H](CNC)NC[C@@H](Cc1ccc(O)cc1)NCC(C)(C)C	-10%	?	-29%	2%	-14
CC1(C)CC(=O)c2cnc(NC(=O)Cc3ccc(Cl)cc3)nc2C1	18%	?	23µM*	30%	18
CN1CCN(NC(=O)c2ccc(Br)s2)CC1	6%	?	-30%	0%	0
COc1ccc(Cl)cc1-c1cc(C(=O)NCc2cccs2)[nH]n1	-29%	12µM*	?	-28%	5
COc1cccc(CNC(=O)COC(=O)c2nc(Cl)c(Cl)c(Cl)c2Cl)c1	?	0.0082µM*	?	-28%	-101*
N#Cc1c(Nc2ccccc2)[n+]([O-])c2ccc(Cl)cc2[n+]1[O-]	2%	6.5µM*	?	?	-20
CCOC(=O)c1c(NC(=O)c2cc(=O)c3c(C)cc(C)cc3o2)sc2c1CCC2	/	-4%	0%	/	/
COc1ccc(NC(=O)C2Cc3c(-c4ccccc4Oc4ccccc4)ccnc3O2)cc1OC (stereo not drawn)	?	9.2µM*	16µM*	?	-12
O=C(c1cnc(N2CCN(c3ncccn3)CC2)c2ccccc12)N1CCN(c2ccccn2)CC1	-21%	?	?	-16%	-66*
COc1ccc(Cl)cc1NC(=O)C(C)N(C)Cc1ccc(C(F)(F)F)cc1 (stereo not drawn)	-15%	-30%	-32%	?	26
O=c1c2ccccc2n(CC(O)CN2CCCCC2)c2ccccc12 (stereo not drawn)	-19%	1%	-19%	-12%	/
NC(=O)/C=C\C(=O)Nc1cccc(C(F)(F)F)c1	?	5.2µM*	21µM*	10µM*	-105*
CCOC(=O)c1c(C)oc2nc(C)nc(Nc3cccc(OC)c3)c12	/	-27%	-25%	/	/
Cc1cc(C)cc(NC(=S)Nc2ccc(Cl)c(Cl)c2)c1	?	?	21µM*	?	-24
COc1cc(Nc2ncc3c(n2)CCN(C(=O)Nc2ccc(C(C)C)cc2)C3)cc(OC)c1OC	21µM*	?	12µM*	18µM*	-3
COc1ccc(-n2ccnc(NCCc3ccccc3)c2=O)cc1OC	/	?	21µM*	/	/
Cc1ccc(CNC(=O)C2CCC(CNS(=O)(=O)c3cccs3)CC2)cc1 (stereo not drawn)	-13%	-10%	-19%	-7%	-15
COc1ccc2[nH]cc(CCNC(=O)C3CC3)c2c1	/	-4%	-12%	/	/
O=C(Nc1ccc2oc(-c3ccncc3)nc2c1)c1ccc2c(c1)OCCO2	-9%	?	?	-1%	-2
Cc1ccc(S(=O)(=O)N(C)CC(=O)Nc2ccc3c(c2)OCO3)cc1	5%	20%	-10%	2%	17
COc1cccc(N2C(=O)CSC23C(=O)N(CC(=O)Nc2cccc(Cl)c2)c2ccccc23)c1 (stereo not drawn)	/	18µM*	?	/	/
CCOC(=O)N1CCN(C(=O)C2CCC(=O)N(Cc3cccc(C(F)(F)F)c3)C2)CC1 (stereo not drawn)	6%	-1%	5%	10%	-1
